Experimental data reported in the supplement of paper PMC3334620.
The full ranking holds about 33,000 sequences; the median of “E-score (-0.5 to 0.5)” is about -0.016, and the highest 2% start at about 0.32. For the sample, the highest values were picked, then their nearest neighbours and some sequences at random.

biological target: T1, Stp1 (UniProt B3LFK1); assay: PBM E-score (8-mer binding enrichment) (E-score (-0.5 to 0.5)); higher = stronger / more preferred TF binding; settings: protein concentration: 200 nM; construct: GST-full length
T1 sequence: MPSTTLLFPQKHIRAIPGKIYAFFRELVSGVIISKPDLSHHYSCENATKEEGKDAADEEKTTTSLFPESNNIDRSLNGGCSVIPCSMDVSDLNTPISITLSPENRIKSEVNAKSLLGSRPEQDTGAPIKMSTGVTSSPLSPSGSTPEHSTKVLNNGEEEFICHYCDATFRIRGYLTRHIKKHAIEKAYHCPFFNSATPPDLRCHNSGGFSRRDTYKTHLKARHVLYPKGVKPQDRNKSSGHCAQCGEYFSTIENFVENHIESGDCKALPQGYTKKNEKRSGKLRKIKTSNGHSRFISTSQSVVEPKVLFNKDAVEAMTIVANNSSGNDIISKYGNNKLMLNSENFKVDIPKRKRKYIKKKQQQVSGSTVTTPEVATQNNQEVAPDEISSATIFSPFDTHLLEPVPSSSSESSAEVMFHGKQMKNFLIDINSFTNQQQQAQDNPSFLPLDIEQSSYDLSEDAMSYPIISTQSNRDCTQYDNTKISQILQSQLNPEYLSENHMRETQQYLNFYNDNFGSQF
Experimental: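 Universal 'all 10-mer' protein binding microarrays (Agilent AMADID 015681) probed with GST-tagged S. cerevisiae TFs (full-length or DBD) made by in vitro transcription/translation (PURExpress), about 100-200 nM. Bound TF was detected with fluorescent anti-GST. Each ungapped 8-mer (which stands for itself and its reverse complement) is scored by the PBM enrichment score (E-score), a modified Wilcoxon-Mann-Whitney statistic from -0.5 to +0.5, computed with the Universal PBM Analysis Suite. Scale: above 0.35 generally sequence-specific binding.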

| Sequence | PBM E-score |
| --- | --- |
| CCATTGCC | 0.0367 |
| CAGCAGTA | -0.0846 |
| AAAAGCTC | -0.131 |
| ACATAAGC | 0.00404 |
| CTCCGCCC | -0.192 |
| GGTTTATA | 0.0512 |
| GCGATGCC | 0.319 |
| CCGTATGA | 0.337 |
| ACACGCCA | 0.0386 |
| GAGCCGCA | 0.448 |
| TGCGCGCA | 0.133 |
| AGAACGGG | -0.129 |
| ACTTTACG | 0.0861 |
| AGGCACCT | 0.135 |
| CGCCTCAG | 0.289 |
| ATGGCAAA | 0.197 |
| ACTATCTG | -0.183 |
| TGGCAACA | 0.195 |
| ATGGCATG | 0.22 |
| GTGGTGTA | 0.0559 |
| CCGCGGCC | 0.325 |
| ACGGCCGG | 0.0865 |

| Sequence | PBM E-score |
| --- | --- |
| GCAACGGC | 0.411 |
| CAACCATG | -0.0314 |
| CCGCTCTC | -0.0569 |
| CGACAGCC | -0.0511 |
| ACCTAGCC | -0.186 |
| AGCCAGCA | -0.297 |
| AAGGCATC | 0.292 |
| CCTAGCCA | -0.0258 |
| ATTCGAAT | 0.0494 |
| CGGCTTGA | 0.0356 |
| CGTCTTAC | -0.0611 |
| GAGTACTA | 0.051 |
| ATGATGCC | 0.337 |
| CTGGCCCC | -0.311 |
| AAGTAAGG | -0.0479 |
| CCGTTCCG | 0.318 |
| CAGATTTA | 0.198 |
| AGGGTCAT | -0.233 |
| TCGCGACA | -0.0531 |
| TAGGCGCA | 0.155 |
| ACGCGTCT | -0.112 |
| CCGCGGAA | 0.183 |

| Sequence | PBM E-score |
| --- | --- |
| CGATGATC | -0.0137 |
| AAGCGCCT | 0.272 |
| AAAGTCTG | -0.115 |
| CCGGCACA | 0.106 |
| AGACCATC | -0.131 |
| GGCGGCAA | 0.286 |
| ACACGGAT | 0.315 |
| CCCGTGCC | 0.33 |
| CCTTGATC | 0.1 |
| CCCGTGAG | -0.0263 |
| CTCGTGCC | 0.294 |
| AACCAGTT | 0.143 |
| GTGCCCAC | -0.00488 |
| AGTGCGGA | 0.224 |
| ACGCCACA | 0.295 |
| GGTTTGAA | 0.0901 |
| GTGCGGAA | 0.132 |
| AGCGGCCT | 0.0372 |
| CGCGGCAA | 0.424 |
| CGCGCTAA | 0.227 |
| CTGCGGCA | 0.422 |
| AAGCGGCA | 0.455 |

| Sequence | PBM E-score |
| --- | --- |
| CAATGCCA | 0.0614 |
| AGTAAGGC | 0.163 |
| AATAAATG | 0.219 |
| CGACGCCG | 0.457 |
| CCTCCCAC | -0.132 |
| CAAGGCGA | 0.194 |
| AGAACGGC | 0.387 |
| AACGCCGT | 0.482 |
| ACGGCAGA | 0.367 |
| AATACGGT | 0.0778 |
| AGCGCGAA | 0.0676 |
| GCGATGCA | -0.156 |
| GCAGTGCC | 0.253 |
| AGTGCCGC | 0.477 |
| GAAAAGAA | 0.0978 |
| GCCGGCAA | 0.106 |
| CCGTGACG | 0.109 |
| AGACGCGC | 0.0493 |
| GATACGGC | 0.463 |
| CAGCGCTA | 0.0165 |
| CGGCGAAC | 0.317 |
